# Laboratory results as given in PubChem BioAssay.
# Measured potencies and affinities stand elsewhere. Results filed as inconclusive are left out. Unmarked numbers belong to inactive results. Calls of active or inactive are those of the source.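 How the source made its calls, unless noted: active means a dose-response fit showing signal loss, with half-maximal concentration no higher than twice the top tested dose; inconclusive means flat fit between 30% and 70% signal loss, or poor fit; inactive means the rest.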
# Assays:
# [1] = fungal growth arrest, C. neoformans – Alamar Blue, cherry-picks, dose response (AID 686998;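 active means falling signal with fitted half-maximal potency no higher than twice the top valid tested dose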)
# [2] = viability loss in HepG2 hepatoma cells – cell-based, cherry-picks, set 2, cytotoxicity control, dose response (AID 687002)
# [3] = viability loss in HeLa cells – cell-based, ATP luminescence, cherry-pick samples, cytotoxicity control, dose response (AID 687004;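 active means a fitted half-maximal concentration no higher than twice the top valid tested dose, with signal falling as cells die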;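 further: 0% = neutral control median and -100% = staurosporine 10 µM control median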)
# [4] = C. neoformans lysis by adenylate kinase leakage – AK release luminescence, cherry-picks, dose response (AID 687000;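 active means fitted dose curve reaches 40% lysis signal rise at or below the highest valid concentration tested for that sample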;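 further: luminescent detection of adenylate kinase leaking from lysed yeast; 0% = median neutral control signal and 100% = double that signal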)
# [5] = RMG-1 ovarian cancer cell viability loss – cherry-pick, dose response (AID 687029;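 active means signal drop whose fitted half-maximal concentration is at most twice the top valid dose, in every test run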;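 further: cells exposed to compound for 96 hours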)
# [6] = IOSE-T80 viability loss, PAX8-independent line – cell-based, cherry-pick, selectivity assay for PAX8 inhibitor project, dose response (AID 687032;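 active means fitted half-maximal concentration for viability loss no higher than twice the top valid dose, in every repeat run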;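 further: cells exposed to compound for 96 h before reading; 0% = neutral control wells and -100% = 2 µM mitoxantrone kill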)
# [7] = CMV-driven luciferase expression suppression in HEK293 – cell-based, luminescence, dry powder, counter-screen for Pax8 inhibitor project, dose response (AID 743020;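 active means signal-lowering compounds whose fitted half-maximal concentration is at or below twice the top tested dose in every run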;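 further: HEK293 cells stably expressing the CMV luciferase reporter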)
# [8] = general cell-killing toxicity readout – plate reader, dry powder samples, cytotoxicity control for PAX8 inhibitor project, dose response (AID 743021; call rule not given here)
# [9] = IGROV1 cell killing – plate reader, dry powder samples, PAX8 inhibitor project, dose response (AID 743043; call rule not given here;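 further: more negative means fewer viable cells or more cytotoxicity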)
# [10] = OVCAR-3 cell viability loss – plate reader, dry powder samples, PAX8 inhibitor project, dose response (AID 743044; call rule not given here); conditions: max activity: at 35 µM, hits give low values unless noted
# [11] = toxicity toward immortalized ovarian surface epithelium – cell-based, plate reader, dry powder samples, cytotoxicity control for PAX8 inhibitor project, dose response (AID 743045; call rule not given here;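 further: 0% = neutral control median and -100% = positive control median; more negative values mean more cell killing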)
# [12] = OVCAR8 cell viability loss – plate reader, dry powder samples, PAX8 project, dose response (AID 743197; call rule not given here)
structure (smiles),measurement,setting,value
O=C(Nc1ccccc1N1CCOCC1)c1cccc([N+](=O)[O-])c1,outcome,[1],inactive
same,outcome,[2],inactive
same,outcome,[3],inactive
C[C@@H]1CCCCO[C@@H](CN(C)C(=O)Nc2cccc3ccccc23)[C@@H](C)CN([C@H](C)CO)C(=O)c2cc(NS(=O)(=O)c3ccccc3)ccc2O1,outcome,[1],inactive
same,outcome,[2],inactive
same,outcome,[3],inactive
CCCN1C[C@H](C)[C@@H](OC)CN(C)C(=O)c2cc(NC(=O)c3cccc(F)c3)ccc2OC[C@@H]1C,outcome,[1],inactive
same,outcome,[2],inactive
same,outcome,[3],inactive
CNC[C@@H]1OCCCC[C@@H](C)Oc2ccc(NC(=O)Nc3ccc4c(c3)OCO4)cc2C(=O)N([C@H](C)CO)C[C@@H]1C,outcome,[1],inactive
same,outcome,[2],inactive
same,outcome,[3],inactive
CC(C)C#Cc1ccc([C@@H]2[C@H](CO)N3CCCCN(C(=O)c4ccc5c(c4)OCO5)C[C@@H]23)cc1,outcome,[1],inactive
same,outcome,[2],inactive
same,outcome,[3],inactive
Cc1ccccc1NC(=O)C(=O)NCCCN1CCCC1=O,outcome,[1],inactive
same,outcome,[2],inactive
same,outcome,[3],inactive
C[C@@H]1CCCCO[C@@H](CN(C)C(=O)CCCN(C)C)[C@@H](C)CN([C@H](C)CO)C(=O)c2cc(NC(=O)Cc3ccccc3)ccc2O1,outcome,[1],inactive
same,outcome,[2],inactive
same,outcome,[3],inactive
O=C(NC1CCCCC1)N[C@H]1C=C[C@@H](CC(=O)N2CCOCC2)O[C@@H]1CO,outcome,[1],inactive
same,outcome,[2],inactive
same,outcome,[3],inactive
COC(=O)C1=C(C)N(Cc2ccccc2)C(=S)N[C@H]1c1ccc(Br)cc1,outcome,[1],inactive
same,outcome,[2],inactive
same,outcome,[3],inactive
C[C@H]1CN([C@@H](C)CO)C(=O)c2cccc(NS(=O)(=O)c3ccc(Cl)cc3)c2O[C@@H]1CN(C)CC1CC1,outcome,[1],inactive
same,outcome,[2],inactive
same,outcome,[3],inactive
C[C@@H]1CCCCO[C@H](CN(C)C(=O)CCCN(C)C)[C@@H](C)CN([C@H](C)CO)C(=O)c2cc(NC(=O)Cc3ccccc3)ccc2O1,outcome,[1],inactive
same,outcome,[2],inactive
same,outcome,[3],inactive
O=C(NC(=S)Nc1cccc(F)c1)c1cccc([N+](=O)[O-])c1,outcome,[1],inactive
same,outcome,[2],inactive
same,outcome,[3],inactive
CCCC(=O)Nc1ccc2c(c1)C(=O)N(C)C[C@H](OC)[C@@H](C)CN(C(=O)c1cccnc1)[C@@H](C)CO2,outcome,[1],inactive
same,outcome,[2],inactive
same,outcome,[3],inactive
C[C@@H]1CCCCO[C@H](CN(C)S(=O)(=O)c2cccs2)[C@@H](C)CN([C@@H](C)CO)C(=O)c2cc(NC(=O)CCC(F)(F)F)ccc2O1,outcome,[1],inactive
same,outcome,[2],inactive
same,outcome,[3],inactive
C[C@H](CO)N1C[C@H](C)[C@H](CN(C)Cc2ccccc2)OCCCC[C@H](C)Oc2ccc(NS(=O)(=O)c3cccs3)cc2C1=O,outcome,[1],inactive
same,outcome,[2],inactive
same,outcome,[3],inactive
S=C(Nc1ccc(Cl)cc1Cl)Nc1ccccc1Oc1ccccc1,outcome,[1],inactive
same,outcome,[2],inactive
same,outcome,[3],inactive
Cc1ccc(S(=O)(=O)N[C@H]2C=C[C@@H](CC(=O)N3CCC(Cc4ccccc4)CC3)O[C@H]2CO)cc1,outcome,[1],inactive
same,outcome,[2],inactive
same,outcome,[3],inactive
CC(C)CC#Cc1cnc2c(c1)C(=O)N([C@H](C)CO)C[C@H](C)[C@@H](CN(C)Cc1cccc(F)c1)O2,outcome,[1],inactive
same,outcome,[2],inactive
same,outcome,[3],inactive
C[C@H]1CN([C@@H](C)CO)C(=O)Cc2cc(NS(C)(=O)=O)ccc2O[C@@H]1CN(C)Cc1ccc(Cl)c(Cl)c1,outcome,[1],inactive
same,outcome,[2],inactive
same,outcome,[3],inactive
Cc1ccc(NC(=O)N2CCCC2C(=O)Nc2c(C)cc(C)cc2C)cc1 (stereo not drawn),outcome,[1],inactive
same,outcome,[2],inactive
same,outcome,[3],inactive
O=C(NCCN1CCCCC1)[C@H]1N[C@H]2c3ccc(-c4ccncc4)c(=O)n3C[C@H]2[C@@H]1CO,outcome,[1],inactive
same,outcome,[2],inactive
same,outcome,[3],inactive
CCCC(=O)Nc1ccc2c(c1)C(=O)N(C)C[C@H](OC)[C@@H](C)CN(C(=O)c1cccnc1)[C@H](C)CO2,outcome,[1],inactive
same,outcome,[2],inactive
same,outcome,[3],inactive
CO[C@H]1CN(C)C(=O)c2cc(NC(=O)C3CC3)ccc2OC[C@@H](C)N(Cc2cncnc2)C[C@H]1C,outcome,[1],inactive
same,outcome,[2],inactive
same,outcome,[3],inactive
C[C@H](CO)N1C[C@H](C)[C@@H](CN(C)C(=O)c2ccncc2)OCCCC[C@H](C)Oc2ccc(NC(=O)Cc3ccccc3)cc2C1=O,outcome,[1],inactive
same,outcome,[2],inactive
same,outcome,[3],inactive
CC(C)NC(=O)N[C@H]1CC[C@@H](CCNC(=O)C2CC2)O[C@H]1CO,outcome,[1],inactive
same,outcome,[2],inactive
same,outcome,[3],inactive
Cc1cccc(C)c1NC(=O)CN(C)C(=O)C1CC1C (stereo not drawn),outcome,[1],inactive
same,outcome,[2],inactive
same,outcome,[3],inactive
C[C@H]1CN([C@@H](C)CO)S(=O)(=O)c2ccc(Br)cc2O[C@@H]1CN(C)C(=O)CCN1CCCCC1,outcome,[1],inactive
same,outcome,[2],inactive
same,outcome,[3],inactive
Cc1noc(C)c1S(=O)(=O)Nc1ccc2c(c1)CC(=O)N([C@H](C)CO)C[C@H](C)[C@@H](CN(C)S(=O)(=O)c1cn(C)cn1)O2,outcome,[1],inactive
same,outcome,[2],inactive
same,outcome,[3],inactive
Cc1noc(C)c1NC(=O)Nc1ccc2c(c1)C(=O)N([C@@H](C)CO)C[C@H](C)[C@H](CN(C)CC1CCCCC1)O2,outcome,[1],inactive
same,outcome,[2],inactive
same,outcome,[3],inactive
O=C(CC1CC1)N1[C@@H]2CN(S(=O)(=O)c3ccccc3)c3ccccc3[C@@H]2[C@@H]1CO,outcome,[1],inactive
same,outcome,[3],inactive
C[C@@H]1CN([C@H](C)CO)S(=O)(=O)c2ccc(-c3ccccc3)cc2O[C@H]1CN(C)C(=O)C1CCCCC1,outcome,[4],inactive
same,outcome,[2],inactive
O=C(Nc1ccc(N2CCOCC2)cc1N1CCOCC1)c1cccc([N+](=O)[O-])c1,outcome,[4],inactive
same,outcome,[2],inactive
same,outcome,[3],inactive
COc1cccc(S(=O)(=O)N(C)C[C@@H]2OCc3ccccc3-c3ccccc3C(=O)N([C@@H](C)CO)C[C@@H]2C)c1,outcome,[1],inactive
same,outcome,[2],inactive
same,outcome,[3],inactive
same,outcome,[5],inactive
same,outcome,[6],inactive
same,outcome,[7],inactive
same,outcome,[8],inactive
same,outcome,[9],inactive
same,max activity,[10],"-40.1% [at 8 µM, hits give low values]"
same,outcome,[11],inactive
same,outcome,[12],inactive
COCCNC(=O)C[C@@H]1C[C@H]2c3cc(NC(=O)C4CCOCC4)ccc3O[C@H]2[C@H](CO)O1,outcome,[1],inactive
same,outcome,[2],inactive
same,outcome,[3],inactive
CC(C)NC(=O)Nc1ccc2c(c1)CC(=O)N([C@H](C)CO)C[C@H](C)[C@@H](CN(C)C(=O)Nc1ccc3c(c1)OCO3)O2,outcome,[4],inactive
same,outcome,[2],inactive
CC(=O)c1sc(NC(=O)C2(F)C(F)(F)C(F)(F)C(F)(F)C(F)(F)C2(F)F)nc1C,outcome,[4],inactive
same,outcome,[2],inactive
CC(=O)c1sc(NC(=O)c2cc(-c3ccccc3)nn2-c2ccccc2)nc1C,outcome,[4],inactive
same,outcome,[2],inactive
C[C@H](CO)N1C[C@H](C)[C@@H](CN(C)Cc2ccc(Oc3ccccc3)cc2)Oc2ccc(NC(=O)Nc3ccc4c(c3)OCO4)cc2C1=O,outcome,[4],inactive
same,outcome,[2],inactive
same,outcome,[3],inactive
C[C@@H]1CCCCO[C@@H](CN(C)C(=O)Nc2ccc3c(c2)OCO3)[C@@H](C)CN([C@H](C)CO)C(=O)c2cc(NC(=O)Nc3cccc4ccccc34)ccc2O1,outcome,[1],inactive
same,outcome,[2],inactive
same,outcome,[3],inactive
C[C@@H]1CN([C@@H](C)CO)C(=O)c2cc(NC(=O)C3CC3)ccc2O[C@H]1CN(C)CC1CCCCC1,outcome,[1],inactive
same,outcome,[2],inactive
same,outcome,[3],inactive
C[C@H](CO)N1C[C@H](C)[C@@H](CN(C)Cc2ccc(-c3ccccc3)cc2)Oc2ccc(NC(=O)Nc3ccc(C(F)(F)F)cc3)cc2C1=O,outcome,[1],inactive
same,outcome,[2],inactive
same,outcome,[3],inactive
Cc1noc(C)c1NC(=O)Nc1ccc2c(c1)C(=O)N([C@@H](C)CO)C[C@H](C)[C@H](CN(C)S(=O)(=O)c1ccc(Cl)cc1)O2,outcome,[1],inactive
same,outcome,[2],inactive
same,outcome,[3],inactive
N#C[C@H]1[C@@H](c2ccc(C#CCC3CCCC3)cc2)[C@@H](CO)N1C(=O)c1ccccn1,outcome,[4],inactive
same,outcome,[2],inactive
CN(C)CCCn1c(=O)n(C2CCCCC2)c(=O)c2c3c(sc21)CCCCC3,outcome,[4],inactive
same,outcome,[2],inactive
same,outcome,[3],inactive
CC(C)COc1ccc(CNC(=S)NCc2ccccc2)cc1,outcome,[4],inactive
same,outcome,[2],inactive
same,outcome,[3],inactive
COc1ccc(CN(C)C[C@@H]2Oc3ccc(NS(C)(=O)=O)cc3CC(=O)N([C@H](C)CO)C[C@H]2C)cc1,outcome,[4],inactive
same,outcome,[2],inactive
same,outcome,[3],inactive
CNC[C@@H]1OCCCC[C@@H](C)Oc2ccc(NS(=O)(=O)c3ccc(Cl)cc3)cc2C(=O)N([C@H](C)CO)C[C@H]1C,outcome,[1],inactive
same,outcome,[2],inactive
same,outcome,[3],inactive
Cc1ccc(N2CCN(C(CCc3ccccc3)C(=O)Nc3c(C)cccc3C)CC2)cc1 (stereo not drawn),outcome,[4],inactive
same,outcome,[2],inactive
CCC(=O)N(C)C[C@@H]1Oc2cc(C#CC(C)(C)O)ccc2S(=O)(=O)N([C@H](C)CO)C[C@H]1C,outcome,[1],inactive
same,outcome,[2],inactive
same,outcome,[3],inactive
C(=Nn1cnnc1)c1ccc2c(c1)CCC2,outcome,[4],inactive
same,outcome,[2],inactive
Cc1ccc2cc(NC(=O)c3ccccc3)ccc2n1,outcome,[4],inactive
same,outcome,[2],inactive
Cc1cccc(NC(=S)NN(Cc2ccccc2)c2ccccc2)c1C,outcome,[4],inactive
same,outcome,[2],inactive
CO[C@@H]1CN(C)C(=O)c2cc(NC(=O)C3CCOCC3)ccc2OC[C@H](C)NC[C@@H]1C,outcome,[4],inactive
same,outcome,[2],inactive
same,outcome,[3],inactive
C[C@@H]1CN([C@@H](C)CO)C(=O)Cc2cc(NC(=O)c3ccncc3)ccc2O[C@H]1CN(C)Cc1ccncc1,outcome,[1],inactive
same,outcome,[2],inactive
same,outcome,[3],inactive
C[C@@H]1CN([C@@H](C)CO)C(=O)Cc2cc(NS(=O)(=O)c3ccccc3)ccc2O[C@@H]1CN(C)Cc1ccc(Cl)c(Cl)c1,outcome,[4],inactive
same,outcome,[2],inactive
CC(C)CC#Cc1ccc2c(c1)O[C@H](CN(C)C(=O)C1CCC1)[C@@H](C)CN([C@@H](C)CO)S2(=O)=O,outcome,[4],inactive
same,outcome,[2],inactive
COC(=O)C1=C(C)N(C)C(=S)N(C)C1c1ccc(OC)cc1 (stereo not drawn),outcome,[4],inactive
same,outcome,[2],inactive
same,outcome,[3],inactive
COC(=O)C1=C(C)N(Cc2ccc(Br)cc2)C(=S)NC1c1cccc(Br)c1 (stereo not drawn),outcome,[4],inactive
same,outcome,[2],inactive
C/C=C/c1ccc([C@@H]2[C@H]3CN(C(=O)Nc4ccc(OC)cc4)CCCCN3[C@H]2CO)cc1,outcome,[4],inactive
same,outcome,[2],inactive
CC(C)NC(=O)Nc1ccc2c(c1)CC(=O)N([C@@H](C)CO)C[C@@H](C)[C@H](CN(C)C(=O)Nc1ccc3c(c1)OCO3)O2,outcome,[1],inactive
same,outcome,[2],inactive
same,outcome,[3],inactive
COc1ccc(NC(=O)N(C)C[C@@H]2OCCCC[C@@H](C)Oc3ccc(NC(=O)Nc4ccc5c(c4)OCO5)cc3C(=O)N([C@@H](C)CO)C[C@H]2C)cc1,outcome,[1],inactive
same,outcome,[2],inactive
same,outcome,[3],inactive
Cc1ccc(NC(=S)Nc2ccc(Cl)c(Cl)c2)c(OC(F)F)c1,outcome,[4],inactive
same,outcome,[2],inactive
CN1CCN(CCCNC(=O)c2ccc(/C=C3\Oc4ccccc4N(Cc4ccccc4F)C3=O)cc2)CC1,outcome,[4],inactive
same,outcome,[2],inactive
C[C@H]1CN([C@@H](C)CO)C(=O)c2ccccc2-c2ccccc2CO[C@H]1CN(C)S(=O)(=O)c1cccc(C#N)c1,outcome,[1],inactive
same,outcome,[2],inactive
same,outcome,[3],inactive
Cc1ccc(-n2ncc3c(SCC(N)=O)ncnc32)cc1C,outcome,[4],inactive
same,outcome,[2],inactive
O=C(C1CCOCC1)N1C[C@H]2[C@@H](c3ccccc31)[C@@H](CO)N2Cc1ccccc1Cl,outcome,[4],inactive
same,outcome,[2],inactive
